Data on seven molecules can be found in PubChem BioAssay (NCI).

About 83,000 compounds went through this panel and 20% of them were active in at least one assay; those are over-represented in the sample as a whole.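 Results are percent growth after 48 hours of single-concentration exposure. 100 means growth as in untreated cells, lower positive values show inhibition; negative values down to -100 show cell death.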 Unmarked numbers belong to inactive results. Calls of active or inactive are those of the source. Rule for the calls: active = growth percent below 10; inactive = the rest.

Assay in all cases: NCI-60 one-dose screen, 48 h (100 = growth as untreated, 0 = no growth, -100 = all killed)
One experiment relates to DU-145 prostate. Conditions: 10 µM unless noted.
In another experiment the test system is K-562 leukemia. Conditions: 10 µM unless noted.
The subject of another experiment is MALME-3M melanoma. Conditions: 10 µM unless noted.
In a further experiment the test system is MDA-MB-231 breast. Conditions: 10 µM unless noted.
The test system of the next experiment is RXF 393 renal. Conditions: 10 µM unless noted.
Another experiment deals with SF-268 CNS. The note with it: 10 µM unless noted.
For a further experiment, the system named is SF-295 CNS. The note with it: 10 µM unless noted.
For another experiment, the system named is SF-539 CNS. The note with it: 10 µM unless noted.
A further experiment concerns UACC-257 melanoma. The note with it: 10 µM unless noted.
The test system of another experiment is M14 melanoma. Conditions: 10 µM unless noted.
A further experiment has as its system HCT-15 colon. Conditions: 10 µM unless noted.
The subject of the next experiment is HT29 colon. The note with it: 10 µM unless noted.
For another experiment, the system named is SNB-19 CNS. The note with it: 10 µM unless noted.
For the next experiment, the system named is U251 CNS. Conditions: 10 µM unless noted.
For the next experiment, the system named is PC-3 prostate. Conditions: 10 µM unless noted.
Another experiment has as its system SK-MEL-5 melanoma. The note with it: 10 µM unless noted.
The test system of another experiment is UACC-62 melanoma. Conditions: 10 µM unless noted.
For the next experiment, the system named is LOX IMVI melanoma. Conditions: 10 µM.
For the next experiment, the system named is SK-MEL-28 melanoma. Conditions: 10 µM unless noted.

In the case of `COc1c(F)ccc(C(=O)Nc2ccc3nc(NC(=O)C4CCCN(S(=O)(=O)c5ccc(C#N)cc5)C4)sc3c2)c1F` (stereo not drawn), the growth with DU-145 prostate is 95.7%; with K-562 leukemia it was 62.6%; with MALME-3M melanoma, 97.5%; in the experiment on MDA-MB-231 breast, 99.1%; in the experiment with RXF 393 renal it was 46.7%; in the experiment with SF-268 CNS, 93.5%. In addition, the growth in the experiment with SF-295 CNS was 90.1%; with SF-539 CNS, 73.1%; in the experiment on UACC-257 melanoma, 87.1%; in the experiment on M14 melanoma it was 92.7%; in the experiment on HCT-15 colon, 90.1%; in the experiment with HT29 colon it was 85.8%. Also, the growth was 100% in the experiment with SNB-19 CNS; 89.3% in the experiment on U251 CNS; 81.9% in the experiment on PC-3 prostate; 82.5% in the experiment with SK-MEL-5 melanoma; 78.7% in the experiment with UACC-62 melanoma; 95.4% in the experiment on LOX IMVI melanoma. The growth in the experiment with SK-MEL-28 melanoma was 105%.

Turning to `Cn1cc(-c2cc3nc(-c4cn(C)c5ncccc45)cc(N)n3n2)c2cc(Cl)ccc21`, the growth with DU-145 prostate was -15% (active); in the experiment on K-562 leukemia it was -51.3% (active); in the experiment on MALME-3M melanoma, -97.4% (active); in the experiment with MDA-MB-231 breast, -96.2% (active); with RXF 393 renal, -84.2% (active); in the experiment on SF-268 CNS, -45% (active). The growth in the experiment on SF-295 CNS is -81.5% (active); with SF-539 CNS, -98.5% (active); in the experiment on UACC-257 melanoma, -76.5% (active); in the experiment on M14 melanoma it was -90.8% (active); in the experiment on HCT-15 colon, -64.5% (active); in the experiment with HT29 colon it was -55.6% (active). Besides, the growth with SNB-19 CNS was -88.1% (active); in the experiment with U251 CNS, -79.7% (active); in the experiment on PC-3 prostate, -82.1% (active); in the experiment on SK-MEL-5 melanoma it was -99.4% (active); in the experiment on UACC-62 melanoma, -99.6% (active); in the experiment with LOX IMVI melanoma, -100% (active). Also, the growth with SK-MEL-28 melanoma is -99.9% (active).

As for `CCCSc1nc(Nc2ccc(S(N)(=O)=O)cc2)c(C#N)c(-c2ccc(Cl)cc2)n1`, the growth with DU-145 prostate is 58.7%; in the experiment with K-562 leukemia it was 7.3% (active); in the experiment with MALME-3M melanoma, -4.55% (active); with MDA-MB-231 breast, -55.6% (active); in the experiment with RXF 393 renal it was -43.4% (active); with SF-268 CNS it was 66%. Further, the growth is 1.43% (active) in the experiment with SF-295 CNS; -4.39% (active) in the experiment on SF-539 CNS; 54.8% with UACC-257 melanoma; 18.8% with M14 melanoma; 21.7% with HCT-15 colon; 33.6% in the experiment with HT29 colon. The growth in the experiment on SNB-19 CNS was 28.2%; with U251 CNS it was -14.8% (active); in the experiment on PC-3 prostate, 64.3%; with SK-MEL-5 melanoma it was 55.9%; with UACC-62 melanoma, 31.1%; with LOX IMVI melanoma it was -96.3% (active). In addition, the growth in the experiment on SK-MEL-28 melanoma is 73.8%.

For the molecule `COc1ccc(-c2nc3cc(C)ccc3n2CC(=O)N=Nc2c(O)[nH]c3ccc(OC)cc23)cc1`, the growth with DU-145 prostate is 8.56% (active); in the experiment on K-562 leukemia it was -28.5% (active); in the experiment with MALME-3M melanoma, -94.6% (active); in the experiment with MDA-MB-231 breast it was -76.3% (active); with RXF 393 renal it was -82.9% (active); with SF-268 CNS it was -8.44% (active). Moreover, the growth with SF-295 CNS is -72.9% (active); with SF-539 CNS, -99% (active); in the experiment with UACC-257 melanoma it was -78% (active); with M14 melanoma, -83.2% (active); in the experiment with HCT-15 colon, -86.5% (active); with HT29 colon it was -20% (active). Further, the growth in the experiment on SNB-19 CNS is 4.91% (active); with U251 CNS, -80.2% (active); with PC-3 prostate, -52.4% (active); with SK-MEL-5 melanoma it was -95.9% (active); in the experiment on UACC-62 melanoma, -86.5% (active); in the experiment with LOX IMVI melanoma, -98% (active). The growth with SK-MEL-28 melanoma was -97.8% (active).

Turning to `O=C(C1=CNC(=S)NC1c1ccc(O)cc1)c1cc2ccccc2oc1=O` (stereo not drawn), the growth is 110% in the experiment with DU-145 prostate; 90.9% with K-562 leukemia; 108% with MALME-3M melanoma; 105% in the experiment with MDA-MB-231 breast; 109% in the experiment on RXF 393 renal; 97.5% in the experiment with SF-268 CNS. Besides, the growth with SF-295 CNS is 98.8%; in the experiment with SF-539 CNS it was 91.9%; in the experiment with UACC-257 melanoma, 107%; in the experiment with M14 melanoma, 96.4%; in the experiment on HCT-15 colon it was 104%; with HT29 colon it was 106%. Moreover, the growth in the experiment with SNB-19 CNS is 97.7%; in the experiment with U251 CNS, 102%; in the experiment on PC-3 prostate, 86.7%; with SK-MEL-5 melanoma, 101%; with UACC-62 melanoma, 95.8%; with LOX IMVI melanoma, 91.5%. For the same molecule, the growth with SK-MEL-28 melanoma is 118%.

In the case of `CCOC(=O)/C=C/c1cccc2c1C(=O)NC(C)(c1cc3cc(Cl)ccc3oc1=O)N2` (stereo not drawn), the growth is 37.7% in the experiment with DU-145 prostate; 19% in the experiment with K-562 leukemia; 32.7% in the experiment with MALME-3M melanoma; 32.1% in the experiment on MDA-MB-231 breast; -1.81% (active) in the experiment with RXF 393 renal; 45.5% in the experiment on SF-268 CNS. Also, the growth is 19.3% in the experiment on SF-295 CNS; 38.5% in the experiment with SF-539 CNS; 44.3% with UACC-257 melanoma; 22.3% with M14 melanoma; 20.9% in the experiment on HCT-15 colon; 32.5% in the experiment on HT29 colon. For the same molecule, the growth in the experiment with SNB-19 CNS is 33.8%; in the experiment on U251 CNS, 33.9%; in the experiment on PC-3 prostate, 17.4%; with SK-MEL-5 melanoma, 10.2%; in the experiment with UACC-62 melanoma, 13.4%; in the experiment on LOX IMVI melanoma, 22.2%. Also, the growth in the experiment on SK-MEL-28 melanoma was 53.9%.

Consider `COc1c(F)ccc(C(=O)Nc2ccc3nc(NC(=O)C4CCCN(S(=O)(=O)c5ccc(Cl)cc5)C4)sc3c2)c1F` (stereo not drawn), for which the growth with DU-145 prostate is 93.4%; in the experiment with K-562 leukemia it was 59.2%; in the experiment on MALME-3M melanoma, 90.5%; in the experiment with MDA-MB-231 breast it was 81.1%; in the experiment on RXF 393 renal, 8.75% (active); with SF-268 CNS, 77.4%. Also, the growth with SF-295 CNS is 63.6%; in the experiment on SF-539 CNS it was 66.8%; with UACC-257 melanoma, 82.4%; in the experiment with M14 melanoma it was 75.6%; with HCT-15 colon, 72.8%; in the experiment on HT29 colon, 72.1%. Moreover, the growth in the experiment with SNB-19 CNS was 82.5%; in the experiment with U251 CNS, 70.3%; with PC-3 prostate it was 55.9%; in the experiment with SK-MEL-5 melanoma, 72.3%; with UACC-62 melanoma, 67.1%; in the experiment with LOX IMVI melanoma, 76%. Moreover, the growth in the experiment with SK-MEL-28 melanoma was 89.4%.
